37 compounds from PubChem BioAssay AID588664 (The Scripps Research Institute Molecular Screening Center, 2011) can be followed below.

The campaign covered roughly 360,000 compounds. About 1,400 (0.39%) were called active. The full list was thinned out, with actives kept by preference. Values without a mark were called inactive. No stated cut-off is given here; in the data, active means inhibition above about 5% (passing the limit was not always enough); inactive means the rest.

The target of this assay is Tyrosine-protein kinase ABL1 (Homo sapiens) + Ras and Rab interactor 1 (Homo sapiens) (UniProt P00519+Q13671). Nature of the assay: disruptors of human Abl and Rin1 association – biochemical, TR-FRET, primary screen (AID 588664). To be noted: TR-FRET Rin1/Abl binding, at 7.35 µM, stronger effect = higher value.
Sequence of Tyrosine-protein kinase ABL1 (Homo sapiens) + Ras and Rab interactor 1 (Homo sapiens) (P00519 whole entry, looked up): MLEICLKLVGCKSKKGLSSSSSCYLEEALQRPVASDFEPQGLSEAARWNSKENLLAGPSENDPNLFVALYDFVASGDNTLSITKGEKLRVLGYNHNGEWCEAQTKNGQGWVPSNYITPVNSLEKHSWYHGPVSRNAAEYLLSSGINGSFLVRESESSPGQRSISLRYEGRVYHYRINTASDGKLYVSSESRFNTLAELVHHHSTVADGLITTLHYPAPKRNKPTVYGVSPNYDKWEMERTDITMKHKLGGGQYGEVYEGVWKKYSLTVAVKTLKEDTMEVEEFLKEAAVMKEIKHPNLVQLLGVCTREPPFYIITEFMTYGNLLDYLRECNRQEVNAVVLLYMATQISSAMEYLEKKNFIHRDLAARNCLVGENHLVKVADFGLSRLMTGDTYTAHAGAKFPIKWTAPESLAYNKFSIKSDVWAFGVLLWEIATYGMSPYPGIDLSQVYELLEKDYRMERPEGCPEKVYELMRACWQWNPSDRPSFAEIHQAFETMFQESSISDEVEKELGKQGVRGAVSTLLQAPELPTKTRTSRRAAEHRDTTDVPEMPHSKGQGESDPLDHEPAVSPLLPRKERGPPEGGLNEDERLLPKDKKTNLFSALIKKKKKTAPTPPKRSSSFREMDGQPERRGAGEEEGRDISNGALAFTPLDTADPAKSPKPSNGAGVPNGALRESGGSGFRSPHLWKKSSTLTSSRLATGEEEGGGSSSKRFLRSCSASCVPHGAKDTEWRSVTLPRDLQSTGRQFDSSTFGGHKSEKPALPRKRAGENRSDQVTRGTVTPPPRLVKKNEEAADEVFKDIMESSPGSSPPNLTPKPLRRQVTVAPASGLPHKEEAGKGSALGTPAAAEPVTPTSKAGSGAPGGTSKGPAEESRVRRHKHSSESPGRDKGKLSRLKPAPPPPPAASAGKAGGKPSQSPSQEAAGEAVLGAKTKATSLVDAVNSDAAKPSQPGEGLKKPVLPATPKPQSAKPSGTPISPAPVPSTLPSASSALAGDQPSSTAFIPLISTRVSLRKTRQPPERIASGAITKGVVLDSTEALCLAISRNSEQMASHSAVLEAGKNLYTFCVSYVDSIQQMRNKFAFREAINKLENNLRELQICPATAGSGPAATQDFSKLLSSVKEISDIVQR
Sequence of Tyrosine-protein kinase ABL1 (Homo sapiens) + Ras and Rab interactor 1 (Homo sapiens) (Q13671 whole entry, looked up): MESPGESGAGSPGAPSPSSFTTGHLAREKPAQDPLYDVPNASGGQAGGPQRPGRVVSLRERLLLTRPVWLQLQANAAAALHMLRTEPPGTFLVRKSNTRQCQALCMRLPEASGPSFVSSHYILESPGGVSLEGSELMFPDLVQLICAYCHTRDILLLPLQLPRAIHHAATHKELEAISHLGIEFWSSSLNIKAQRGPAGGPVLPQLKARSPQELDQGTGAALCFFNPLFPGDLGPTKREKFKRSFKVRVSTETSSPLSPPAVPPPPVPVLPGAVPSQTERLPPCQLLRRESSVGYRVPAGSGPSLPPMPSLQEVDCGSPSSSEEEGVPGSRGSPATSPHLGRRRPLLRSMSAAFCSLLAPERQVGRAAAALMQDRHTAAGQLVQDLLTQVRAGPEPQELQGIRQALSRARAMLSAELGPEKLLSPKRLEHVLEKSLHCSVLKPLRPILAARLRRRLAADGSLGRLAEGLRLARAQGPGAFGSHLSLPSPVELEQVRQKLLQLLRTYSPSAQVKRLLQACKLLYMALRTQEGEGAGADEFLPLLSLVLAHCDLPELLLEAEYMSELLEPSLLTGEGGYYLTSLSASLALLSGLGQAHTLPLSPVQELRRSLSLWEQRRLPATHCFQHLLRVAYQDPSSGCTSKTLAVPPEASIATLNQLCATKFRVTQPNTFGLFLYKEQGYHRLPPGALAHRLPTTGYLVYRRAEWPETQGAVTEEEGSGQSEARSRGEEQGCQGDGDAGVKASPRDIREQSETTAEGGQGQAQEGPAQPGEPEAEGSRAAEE
For the compound `CCOC(=O)N1CCN(Cc2oc(CO)cc(=O)c2O)CC1`, the inhibition (in general, the relative decrease from the control value, in per cent) was 1.56%.

`CC(C)CNS(=O)(=O)c1ccc(C(=O)Nc2ccc3c(c2)OCO3)cc1`: the inhibition is 12.8% (active).

Turning to `CCOC(=O)CN(C(=O)COc1nc(C)cc(C)c1C#N)c1ccc(Cl)cc1`, the inhibition is 6.34% (active).

Consider `CC1(C(=O)Nc2cccc3c2CCCC3)CCN1C(=O)C1(c2ccccc2)CC1` (configuration not stated), for which the inhibition was 1.83%.

For the compound `CC(C)(C)c1ccc(Cn2nnc3c(=O)[nH]c(C4CCCN(C(=O)c5ccco5)C4)nc32)cc1` (configuration not stated), the inhibition was 0.48%.

With `CCc1cc2c(N3CCN(c4nnc(CC)s4)CC3)ncnc2s1`, the inhibition was 7.4% (active).

With `Cc1nn(-c2ncc(C(F)(F)F)cc2Cl)c(=O)n1-c1ccccc1`, the inhibition was 7.67% (active).

On to `CCc1nnc(NC(=O)CSc2nc3ccccc3c(=O)n2CCCOC)s1`, for which the inhibition was 2.09%.

Turning to `CCOC(=O)C1CCN(C(=O)COc2cc(C)c(Br)c(C)c2)CC1`, the inhibition was -1.96%.

With `OCC(CO)(CO)NCc1ccc(-c2ccccc2)cc1`, the inhibition was -1.05%.

For `CN(C)c1ccc(CNC(=O)CN2C(=O)COc3ccc(S(=O)(=O)N4CCCC4)cc32)cc1`, the inhibition was 2.18%.

Take `COc1cccc2c(O)cc(=O)n(C)c12`: the inhibition is -0.91%.

Consider `COCCNc1ncnc2c1ncn2[C@H]1CN(Cc2ccc(OC)cc2)C[C@@H](CO)O1`, for which the inhibition was -1.27%.

As for `Cc1cccc(N)c1SC1CCCCC1O` (configuration not stated), the inhibition is -2.16%.

Take `CN(CC(=O)NCCc1ccc(S(N)(=O)=O)cc1)CC(=O)Nc1ccc(Cl)cc1`: the inhibition was 2.85%.

On to `CC(C)CNC(=O)CC(c1ccccc1)c1c(O)ccc2ccccc12` (configuration not stated), for which the inhibition was -0.65%.

Regarding `Cc1ccc(NC(=O)OCCNC(=O)c2ccncc2)cc1`, the inhibition was 1.62%.

In the case of `O=C1CC(Cc2ccccc2)C(=O)N1c1ccc(Cl)cn1` (configuration not stated), the inhibition is -3.26%.

As for `O=C1NC[C@@H](c2ccccc2)OC(=O)[C@H](Cc2ccc(F)cc2)CC/C=C/C[C@H]1CC(=O)N(CCO)Cc1ccccc1`, the inhibition is -0.64%.

With `CCCn1c(N)c(C(=O)CSc2nnc3n2CCCCC3)c(=O)[nH]c1=O`, the inhibition was 6.59%.

Consider `CCOC(=O)N1CCC(c2cc(=O)n(-c3ccccc3)[nH]2)CC1`, for which the inhibition was 11.4% (active).

Regarding `CCOC(=O)N1CCN(C(=O)C2CCN(S(=O)(=O)c3cc(Cl)ccc3OCC)CC2)CC1`, the inhibition is 3.03%.

On to `COc1ccc(NC(=O)C2CCC(CNS(=O)(=O)c3csc(C(N)=O)c3)CC2)cc1OC` (configuration not stated), for which the inhibition was -0.76%.

With `Cc1c(NC(=O)C(C)OC(=O)c2ccccc2O)c(=O)n(-c2ccccc2)n1C` (configuration not stated), the inhibition is -1.15%.

For the compound `COc1cc(C(=S)N2CCOCC2)ccc1O`, the inhibition is 11% (active).

Take `Cc1ccc(C(=O)CSc2nc3ccccc3c(=O)n2N)o1`: the inhibition was -0.26%.

Take `Nc1nc2cc(Cl)ccc2n1N`: the inhibition was -1.62%.

With `COc1ccc(C(CNC(=O)c2cc3c(s2)CCCC3)N2CCOCC2)cc1` (configuration not stated), the inhibition is -1.94%.

Regarding `C=CCNC(=O)c1ccccc1NC(=O)c1ccc(Cl)c(S(=O)(=O)Nc2cccc(C)c2C)c1`, the inhibition is 3.96%.

As to `COCCNc1nc(-n2nc(C)cc2C)nc2sc3c(c12)CCCC3`, the inhibition was -2.91%.

For `CCc1cc2c(NC(Cc3ccccc3)C(=O)O)ncnc2s1` (configuration not stated), the inhibition is -0.92%.

As for `O=[N+]([O-])c1cc(C(F)(F)F)ccc1NCCc1ccncc1`, the inhibition was -3.62%.

Turning to `O=c1ccc2c(-c3ccccc3S(=O)(=O)O)c3ccc(O)c(O)c3oc-2c1O`, the inhibition is 52.3% (active).

Consider `COc1cccc(COC(=O)C2CCN(S(=O)(=O)c3ccc(Cl)cc3)CC2)c1OC`, for which the inhibition was 3.29%.

For the compound `O=C(NC(=S)Nc1ccc(S(=O)(=O)Nc2ncccn2)cc1)c1cccc(Br)c1`, the inhibition is -0.5%.

As for `CC12CCC(=O)C=C1CCC1C2C(O)CC2(C)C1CCC2(O)C(O)CO` (configuration not stated), the inhibition was 4.13%.

Consider `CCOC(=O)Cc1ncccc1C(=O)Nc1ccc(OC(F)(F)F)cc1`, for which the inhibition is -0.49%.
